# HP1b binding inh: HTS for Inhibitors of HP1-beta Chromodomain Interactions with Methylated Histone Tails; AlphaScreen HP1-beta / biotin-H3K9me3 peptide binding; Potency, µM (top dose mostly 114 µM), for the others: at the highest dose activity change, negative = inhibition, hits mostly inhibitors; 0.56% of 390,000 active; AID 540317, 2011; note: nearly all actives have a fitted effect of over 70% in size
#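 AlphaScreen: HP1-beta (50 nM) preformed 30 min with biotin-H3(1-18)K9me3 peptide (50 nM) in PBS pH 7.4, 0.01% Tween-20. Compound added for 30 min at RT, then streptavidin donor/nickel chelate acceptor beads (10 ug/mL) for 30 min.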
# JMJD2A Tudor inh: qHTS Assay for Inhibitors of JMJD2A-Tudor Domain; 4.4% of 390,000 active; AID 504339, 2011; AlphaScreen JMJD2A-Tudor / H3K4me3 peptide binding; Potency, µM (top dose mostly 114 µM), inactives show at the highest dose activity change, negative = inhibition, usual class: inhibitors; note: % is set by controls: 0 for no effect and ±100 for the full control effect; nearly all actives have a fitted effect of over 50% in size
# Sfp PPTase inh: qHTS Assay for Inhibitors of Bacillus subtilis Sfp phosphopantetheinyl transferase (PPTase); Biochemical Sfp PPTase activity, qHTS; Potency, µM, for the others: largest response in the series, negative = inhibition, actives largely listed as inhibitors; AID 1490, 2009; 4'-phosphopantetheinyl transferase ffp (Bacillus subtilis), Q9F4F7; 3.5% of 310,000 active;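 note: the enzyme is Sfp with the accession as filed and its product quenches rhodamine fluorescence; 0% = enzyme reaction without inhibitor and -100% = no enzyme wells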
#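 Buffer: 50 mM Hepes-Na pH 7.6, 10 mM MgCl2, 0.01% Nonidet P-40, 0.01% BSA. Enzyme 15 nM, pre-exposed to compound 15 min; substrates then added and fluorescence change tracked over 30 min.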
# BAZ2B block: qHTS Assay for Inhibitors of BAZ2B; Bromodomain adjacent to zinc finger domain protein 2B (Homo sapiens), Q9UIF8; AlphaScreen BAZ2B-H3K14Ac peptide displacement; Potency, µM (doses to about 114 µM), for inactives: at the highest dose activity change, negative = inhibition, actives largely listed as inhibitors; 4.4% of 360,000 active; note: % is set by controls: 0 for no effect and ±100 for the full control effect; nearly all actives have a fitted effect of over 60% in size
# Target sequence (Q9UIF8 whole entry, looked up, the tested form may be a part): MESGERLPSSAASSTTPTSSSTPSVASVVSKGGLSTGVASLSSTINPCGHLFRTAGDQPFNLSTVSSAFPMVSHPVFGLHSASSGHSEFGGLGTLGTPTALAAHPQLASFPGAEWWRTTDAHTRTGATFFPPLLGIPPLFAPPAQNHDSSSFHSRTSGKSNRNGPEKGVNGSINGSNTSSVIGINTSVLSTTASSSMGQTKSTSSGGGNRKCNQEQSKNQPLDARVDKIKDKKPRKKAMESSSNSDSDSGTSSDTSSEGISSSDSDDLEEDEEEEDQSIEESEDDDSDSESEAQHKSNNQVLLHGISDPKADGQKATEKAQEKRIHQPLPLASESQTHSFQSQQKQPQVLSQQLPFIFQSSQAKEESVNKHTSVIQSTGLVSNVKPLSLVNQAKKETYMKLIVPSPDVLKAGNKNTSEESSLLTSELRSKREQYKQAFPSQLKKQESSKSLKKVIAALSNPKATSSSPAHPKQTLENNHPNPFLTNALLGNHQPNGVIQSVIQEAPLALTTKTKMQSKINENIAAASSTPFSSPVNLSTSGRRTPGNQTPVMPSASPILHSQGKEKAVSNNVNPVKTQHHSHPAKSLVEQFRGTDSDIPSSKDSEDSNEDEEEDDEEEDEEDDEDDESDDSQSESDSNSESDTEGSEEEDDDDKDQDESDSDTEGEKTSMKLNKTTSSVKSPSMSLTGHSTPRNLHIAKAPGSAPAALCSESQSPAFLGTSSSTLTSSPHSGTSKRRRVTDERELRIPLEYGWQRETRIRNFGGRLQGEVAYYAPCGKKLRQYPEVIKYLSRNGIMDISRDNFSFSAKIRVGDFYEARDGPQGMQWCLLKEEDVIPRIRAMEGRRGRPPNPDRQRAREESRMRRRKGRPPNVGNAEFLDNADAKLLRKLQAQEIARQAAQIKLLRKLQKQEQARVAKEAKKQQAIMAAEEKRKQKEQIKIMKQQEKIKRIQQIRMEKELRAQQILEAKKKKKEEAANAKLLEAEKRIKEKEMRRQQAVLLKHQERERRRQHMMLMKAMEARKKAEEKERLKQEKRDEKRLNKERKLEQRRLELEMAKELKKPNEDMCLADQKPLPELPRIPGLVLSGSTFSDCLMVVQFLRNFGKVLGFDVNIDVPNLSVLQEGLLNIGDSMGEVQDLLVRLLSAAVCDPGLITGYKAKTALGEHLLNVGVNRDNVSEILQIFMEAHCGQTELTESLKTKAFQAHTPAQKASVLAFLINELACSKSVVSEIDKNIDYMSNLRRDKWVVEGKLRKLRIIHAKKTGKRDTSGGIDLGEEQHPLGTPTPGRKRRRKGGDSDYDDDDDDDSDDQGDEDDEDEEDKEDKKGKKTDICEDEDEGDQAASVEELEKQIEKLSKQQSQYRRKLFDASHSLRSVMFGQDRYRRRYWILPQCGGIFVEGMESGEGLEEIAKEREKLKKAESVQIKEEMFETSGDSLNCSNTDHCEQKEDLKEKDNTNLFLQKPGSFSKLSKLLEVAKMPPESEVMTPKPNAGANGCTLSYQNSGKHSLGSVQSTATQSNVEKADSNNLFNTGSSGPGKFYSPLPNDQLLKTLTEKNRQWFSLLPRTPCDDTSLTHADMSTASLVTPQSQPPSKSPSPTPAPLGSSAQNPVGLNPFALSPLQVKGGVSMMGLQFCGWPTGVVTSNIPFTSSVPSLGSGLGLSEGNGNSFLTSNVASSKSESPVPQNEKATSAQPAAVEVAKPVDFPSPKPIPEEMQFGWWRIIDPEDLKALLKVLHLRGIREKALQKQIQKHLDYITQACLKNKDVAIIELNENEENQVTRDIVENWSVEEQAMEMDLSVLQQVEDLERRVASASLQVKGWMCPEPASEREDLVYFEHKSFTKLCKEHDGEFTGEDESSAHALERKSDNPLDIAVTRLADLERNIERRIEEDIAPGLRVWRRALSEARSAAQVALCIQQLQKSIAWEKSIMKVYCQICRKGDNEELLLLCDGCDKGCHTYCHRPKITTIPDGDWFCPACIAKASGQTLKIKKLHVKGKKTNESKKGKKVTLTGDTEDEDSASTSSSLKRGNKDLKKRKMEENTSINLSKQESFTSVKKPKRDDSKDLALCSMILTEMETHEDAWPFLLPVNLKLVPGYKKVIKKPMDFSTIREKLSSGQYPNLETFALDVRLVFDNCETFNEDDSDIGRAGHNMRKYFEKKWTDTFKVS
#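 Protein-peptide AlphaScreen: BAZ2B 50 nM, b-H3K14Ac 50 nM, 1x PBS pH 7.4 + 0.01% Tween-20. Preincubation 30 min RT; cpd 30 min RT (top 110 uM); beads 20 min RT, light-protected.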
# G9a inh: qHTS Assay for Inhibitors of Histone Lysine Methyltransferase G9a. Histone-lysine N-methyltransferase EHMT2 (Homo sapiens), Q96KQ7. G9a H3K9 monomethylation, AlphaScreen, 2 h. Potency, µM (top dose mostly 102 µM), for the others: at the top dose activity, negative = inhibition, actives largely listed as inhibitors. 8.8% of 350,000 active. AID 504332, 2011; note: % is set by controls: 0 for no effect and ±100 for the full control effect; nearly all actives have a fitted effect of over 75% in size
#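 AlphaScreen read-out: biotin-H3K9 peptide (500 nM) methylation by 20 nM enzyme with 20 uM SAM, 2 h at room temperature after 15 min compound preincubation; anti-monomethyl H3K9 antibody plus donor/acceptor beads, 10 min dark.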
# PLK1 PBD inh: qHTS for Inhibitors of PLK1-PDB (polo-like kinase 1 - polo-box domain): Primary Screen. 2.8% of 360,000 active. AID 720504, 2013. Potency, µM, inactives show max response, negative = inhibition, actives largely listed as inhibitors. Plk1 PBD binding of FITC phosphopeptide, fluorescence polarization. Serine/threonine-protein kinase PLK1 (Homo sapiens), P53350; note: series mostly up to about 57 µM; % is set by controls: 0 for no effect and ±100 for the full control effect; nearly all actives have a fitted effect of over 65% in size
# Numbers without * were called inactive; ? = inconclusive; nt = no result shown; [ ] = dose if it differs, or a comment. Hits are enriched below; roughly 12% of the tested compounds scored in any of these assays. Calls come from the whole dose curve; as a rule, active = well fitted curve in the direction sought with a large enough effect; inconclusive = small, poorly fitted or top-dose-only effect, or another doubt; inactive = no such curve, though single readings can be large; an effect the other way counts as inactive or inconclusive. Potency is the fitted concentration of half-maximal effect.
SMILES,HP1b binding inh,JMJD2A Tudor inh,Sfp PPTase inh,BAZ2B block,G9a inh,PLK1 PBD inh
CC(C)Cn1c(-c2ccco2)n[nH]c1=S,-8%,4µM*,-17%,?,7.1µM*,-11%
CC(NC(=O)CCC(=O)NC(C)C1COc2ccccc2O1)C1COc2ccccc2O1 (stereo not given),27%,-16%,10%,10%,5%[59 µM],-7%
CCOC(=O)C1(c2ccccc2)SC(C(=O)OCC)(c2ccccc2)S1 (stereo not given),nt,nt,nt,nt,nt,21µM*
CCSC1=NC(=O)/C(=C2/C=Cc3ccccc3N2CC)S1,?,28µM*,?,7.1µM*,?,1%
O=C(CSc1nc(-c2ccc(F)cc2)[nH]c1-c1ccccc1)NCC1CCCO1 (stereo not given),17%,-26%,nt,?,-47%[59 µM],nt
O=C(O)C1CSC(c2ccco2)N1 (stereo not given),40µM*,-22%[11.4 µM],?,50µM*,3.2µM*,?
O=C(NC1CCCCC1)c1ccc(-c2cccc([N+](=O)[O-])c2)o1,28%,-12%,-7%,-8%,-6%,-5%
COc1cccc(-c2nc(-c3ccc4c(c3)NC(=O)CO4)cs2)c1,-3%,-21%,?,-12%,-4%[59 µM],13µM*
CC(=NNc1nc2ccccc2s1)c1ccncn1,-16%,?,nt,nt,nt,-9%
O=C(O)c1ccc(-c2cccc([N+](=O)[O-])c2)o1,24%,-6%[11.4 µM],50µM*,?,-16%,-28%
O=C(NN=C1CCCCCC1)c1cc(-c2ccccc2)nc2ccccc12,-15%,?,20%,-4%[57.1 µM],10%,3µM*
COc1cc(CSc2nnnn2-c2ccc(C)cc2)cc(OC)c1OC,32%,10%,0%,10%,-2%[59 µM],-6%
CCOC(=O)C1=C(COC(=O)/C=C/c2ccc(SC)cc2)NC(=O)NC1C (stereo not given),0%,-10%,nt,10%,7%,-12%
CCN(CC)CCN(C(=O)C1=COCCO1)c1nc2ccc(C)cc2s1,20%,-10%,1%,-22%,-19%,-6%
O=C(NC(=S)N1CCN(c2ccc(O)cc2)CC1)c1ccco1,11%,-5%,nt,nt,nt,-3%
CCN(CC)c1ccc(NC(=O)CN2CCN(c3ccccc3F)CC2)cc1,50µM*,56µM*,-3%,40µM*,8.9µM*,5%
O=C(CN(C1CCCCC1)S(=O)(=O)c1ccccc1)NCC1CCCO1 (stereo not given),25%,7%,16%,4%,-13%,-1%
Cc1ccc(OCC(=O)NCCCNC(=O)COc2ccc(C)cc2)cc1,22%,-2%,0%,-26%,35µM*,-5%
Cc1ccccc1NCc1ccccc1O,-3%,?,?,56µM*,40µM*,-6%
Cc1cccc(CN2CCN(c3ccccn3)CC2)c1,?,3.2µM*,nt,nt,nt,2%
CC(=O)Nc1ccc(S(=O)(=O)Nc2cc(-c3cn4ccccc4n3)ccc2C)cc1,26%,-24%,nt,-30%,0%[59 µM],nt
CCN(CC)c1ccc(/C=N/n2c(=S)[nH]nc(C)c2=O)cc1,7%,-27%,79µM*,-4%,-42%,-10%
CCNC(=S)N(Cc1ccco1)Cc1cc2cc(OCC)ccc2[nH]c1=O,11%,-21%,10µM*,?,45µM*,-2%
Cc1n[nH]c(=O)c2c(NC(=O)CSc3nc4ccccc4c(=O)n3-c3ccc(OC(F)F)cc3)oc(C)c12,10%,-23%,nt,0%,4%[0.501 µM],-16%
Cc1cccc(Oc2ccc3c(c2)Oc2ccccc2NC3=O)c1,-15%,50µM*,nt,50µM*,4%[59 µM],nt
SMILES,HP1b binding inh,JMJD2A Tudor inh,Sfp PPTase inh,BAZ2B block,G9a inh,PLK1 PBD inh
O=C(NCCS(=O)(=O)N1CCN(c2ccc(F)cc2)CC1)c1ccco1,19%,-15%,nt,-4%,-20%,2%
CC1(C)S[C@@H]2[C@H](NC(=O)[C@@H](NC(=O)N3CCNC3=O)c3ccccc3)C(=O)N2[C@H]1C(=O)O,nt,nt,6%,nt,26%[21.5 µM],nt
Cc1ccc(NC(=O)c2ccc(Cn3cc([N+](=O)[O-])cn3)cc2)c(C)c1,2%,-9%,-18%,-1%,7%[59 µM],-11%
O=C(CN1CCN(c2ccccc2F)CC1)c1ccc2cc[nH]c2c1,32%,-31%,-11%,4%,25µM*,-14%
NNc1nc(-c2ccccc2)c2ccccc2n1,38%,-20%[57.1 µM],-27%,-32%,0%,-11%
Cn1c(C(=O)NN)cc2cc(OCc3ccccc3)ccc21,57%,3%,nt,nt,nt,2%
CN(C)c1ccc(C(CNS(=O)(=O)c2ccccc2)N2CCc3ccccc32)cc1 (stereo not given),?,13µM*,nt,22µM*,-33%[12.7 µM],nt
O=C(Nc1nnc(C2CCCCC2)s1)C1CC(=O)N(c2ccccc2)C1 (stereo not given),46%,-16%,6%,1%,0%,-8%
Cc1nn(S(=O)(=O)c2cccc([N+](=O)[O-])c2)c(C)c1S(=O)(=O)N1CCOCC1,84%,79µM*,17%,-27%,-4%[59 µM],-21%
Cc1ccc(S(=O)(=O)Cc2ccc(C(=O)N3CCN(Cc4ccccc4)CC3)o2)cc1,nt,nt,-15%,50µM*,45µM*,nt
CN(C(=O)COC(=O)CSc1cc(Cl)ccc1Cl)c1c(N)n(Cc2ccccc2)c(=O)[nH]c1=O,3%,-16%,nt,7%,7.1µM*,-11%
CCCCCc1ccc(C)cc1O,nt,nt,29%,nt,-12%[12.7 µM],nt
Cc1ccccc1CCNC(=O)c1ccc2c(c1)c(C)c(C)n2Cc1ccccc1,36%,-29%,nt,-28%,-32%[59 µM],nt
O=C(c1ccccc1F)N1c2nc(-c3ccco3)nn2C2(CCCCC2)[C@@H]2CCCC[C@@H]21,8%,?,nt,12%,-6%[59 µM],nt
COCc1c(C(=O)NCCOc2ccc(Cl)cc2)oc2ccccc12,111%,50%,nt,43%,26%[2.33 µM],-2%
